# Source: article PMC7862700, “An all-to-all approach to the identification of sequence-specific readers for epigenetic DNA modifications on cytosine”
# Experiments:
# Assay in all cases: DAPPL (digital affinity profiling via proximity ligation, sequencing); 10 mM Tris-HCl pH 7.5, 50 mM NaCl, 1 mM DTT, 4% glycerol, room temperature, 30 min; GST-TFs on glutathione beads, 16-mer random dsDNA library, 0.1% formaldehyde crosslink after washing; high values mean tight binding
# [1] = biological target: T1, FEV (Homo sapiens, UniProt Q99581 1-238); details: protein: recombinant; tags: N-terminal GST; dsDNA, one strand shown
# T1 sequence: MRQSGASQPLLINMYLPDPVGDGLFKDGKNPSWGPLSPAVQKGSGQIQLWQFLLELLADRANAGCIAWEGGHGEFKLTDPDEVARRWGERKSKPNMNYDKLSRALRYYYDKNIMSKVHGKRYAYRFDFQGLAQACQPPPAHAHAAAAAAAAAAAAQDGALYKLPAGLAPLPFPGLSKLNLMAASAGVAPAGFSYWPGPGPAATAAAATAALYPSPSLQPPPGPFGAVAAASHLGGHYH
# Summary of the method: (§1)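 GST fusions of human transcription factors were expressed in yeast and captured with glutathione beads. Once given DNA barcodes and pooled alongside a tag-only sample, they were incubated for 30 min at room temperature with 200 nmole of a random double-stranded 16-mer DNA library in Tris/NaCl/DTT/glycerol buffer, then washed, crosslinked (0.1% formaldehyde), proximity-ligated, PCR-amplified and sequenced on an Illumina NextSeq500. The binding signal of each hexamer is its read frequency for a factor divided by its frequency for the tag-only sample.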
# [2] = biological target: ETV5 (Homo sapiens, UniProt P41161 1-510); details: protein: recombinant; tags: N-terminal GST; dsDNA, one strand shown
# Sequence of ETV5 (P41161 whole entry): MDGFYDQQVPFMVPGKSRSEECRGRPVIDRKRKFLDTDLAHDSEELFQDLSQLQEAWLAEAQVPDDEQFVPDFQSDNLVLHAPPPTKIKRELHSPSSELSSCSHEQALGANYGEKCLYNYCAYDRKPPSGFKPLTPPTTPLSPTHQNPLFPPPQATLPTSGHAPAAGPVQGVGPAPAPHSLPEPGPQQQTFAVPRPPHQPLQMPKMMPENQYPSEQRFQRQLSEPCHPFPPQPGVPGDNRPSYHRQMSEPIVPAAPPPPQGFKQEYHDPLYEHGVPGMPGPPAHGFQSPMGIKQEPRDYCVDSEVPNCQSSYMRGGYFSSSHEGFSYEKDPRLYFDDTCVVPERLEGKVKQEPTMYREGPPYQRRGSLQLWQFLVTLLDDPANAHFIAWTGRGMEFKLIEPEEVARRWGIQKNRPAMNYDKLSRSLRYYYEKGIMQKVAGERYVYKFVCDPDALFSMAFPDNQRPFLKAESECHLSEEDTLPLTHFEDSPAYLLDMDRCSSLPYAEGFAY
# Summary of the method: as §1
# [3] = biological target: HSF1 (Homo sapiens, UniProt Q00613 1-529); details: protein: recombinant; tags: N-terminal GST; chain copies: 3; dsDNA, one strand shown
# Sequence of HSF1 (Q00613 whole entry): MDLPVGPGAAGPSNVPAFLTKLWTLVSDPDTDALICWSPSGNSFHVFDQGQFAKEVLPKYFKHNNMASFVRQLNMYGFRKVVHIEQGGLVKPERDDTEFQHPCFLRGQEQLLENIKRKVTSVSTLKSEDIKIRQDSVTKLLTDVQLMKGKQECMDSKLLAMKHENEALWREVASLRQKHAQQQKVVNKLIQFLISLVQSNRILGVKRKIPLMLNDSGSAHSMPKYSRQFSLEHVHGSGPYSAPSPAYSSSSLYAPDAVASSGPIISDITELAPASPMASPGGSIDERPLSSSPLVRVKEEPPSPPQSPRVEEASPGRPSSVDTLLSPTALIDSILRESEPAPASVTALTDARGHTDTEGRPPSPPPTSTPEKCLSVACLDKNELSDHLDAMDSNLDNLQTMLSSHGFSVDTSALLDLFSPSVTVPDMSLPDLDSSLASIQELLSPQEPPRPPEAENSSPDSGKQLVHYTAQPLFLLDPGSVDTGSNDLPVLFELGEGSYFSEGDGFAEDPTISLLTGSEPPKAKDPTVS
# Summary of the method: as §1
# [4] = biological target: T2, SPIC (Homo sapiens, UniProt Q8N5J4 1-248); details: protein: recombinant; tags: N-terminal GST; dsDNA, one strand shown
# T2 sequence: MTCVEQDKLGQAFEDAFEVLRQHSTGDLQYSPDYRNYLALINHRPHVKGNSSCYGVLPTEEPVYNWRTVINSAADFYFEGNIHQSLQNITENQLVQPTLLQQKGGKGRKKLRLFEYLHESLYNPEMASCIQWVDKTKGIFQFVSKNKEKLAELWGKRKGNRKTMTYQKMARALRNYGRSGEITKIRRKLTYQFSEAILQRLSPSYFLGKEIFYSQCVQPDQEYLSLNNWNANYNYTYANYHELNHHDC
# Summary of the method: as §1
# [5] = biological target: ELF4 (Homo sapiens, UniProt Q99607 1-663); details: protein: recombinant; tags: N-terminal GST; dsDNA, one strand shown
# Sequence of ELF4 (Q99607 whole entry): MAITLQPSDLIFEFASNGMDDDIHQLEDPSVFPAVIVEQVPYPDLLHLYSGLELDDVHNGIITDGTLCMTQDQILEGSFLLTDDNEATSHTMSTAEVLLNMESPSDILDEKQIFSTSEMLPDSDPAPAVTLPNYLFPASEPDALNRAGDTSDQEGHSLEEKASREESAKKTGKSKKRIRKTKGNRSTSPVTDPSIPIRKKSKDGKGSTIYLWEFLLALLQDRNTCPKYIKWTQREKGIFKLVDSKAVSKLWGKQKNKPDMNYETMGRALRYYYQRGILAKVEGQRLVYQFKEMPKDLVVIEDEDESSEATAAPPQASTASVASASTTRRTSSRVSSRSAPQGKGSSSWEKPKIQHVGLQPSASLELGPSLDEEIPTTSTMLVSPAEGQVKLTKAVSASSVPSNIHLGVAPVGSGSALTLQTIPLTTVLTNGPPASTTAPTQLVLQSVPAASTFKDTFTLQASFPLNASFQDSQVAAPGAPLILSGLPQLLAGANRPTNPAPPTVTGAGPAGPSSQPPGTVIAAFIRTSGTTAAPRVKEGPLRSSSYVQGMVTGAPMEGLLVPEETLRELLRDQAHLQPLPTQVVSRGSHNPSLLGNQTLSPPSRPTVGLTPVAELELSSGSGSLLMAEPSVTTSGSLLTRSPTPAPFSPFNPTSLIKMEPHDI
# Summary of the method: as §1
# [6] = biological target: T3, ELK4 (Homo sapiens, UniProt P28324-2 1-405); details: protein: recombinant; tags: N-terminal GST; dsDNA, one strand shown
# T3 sequence: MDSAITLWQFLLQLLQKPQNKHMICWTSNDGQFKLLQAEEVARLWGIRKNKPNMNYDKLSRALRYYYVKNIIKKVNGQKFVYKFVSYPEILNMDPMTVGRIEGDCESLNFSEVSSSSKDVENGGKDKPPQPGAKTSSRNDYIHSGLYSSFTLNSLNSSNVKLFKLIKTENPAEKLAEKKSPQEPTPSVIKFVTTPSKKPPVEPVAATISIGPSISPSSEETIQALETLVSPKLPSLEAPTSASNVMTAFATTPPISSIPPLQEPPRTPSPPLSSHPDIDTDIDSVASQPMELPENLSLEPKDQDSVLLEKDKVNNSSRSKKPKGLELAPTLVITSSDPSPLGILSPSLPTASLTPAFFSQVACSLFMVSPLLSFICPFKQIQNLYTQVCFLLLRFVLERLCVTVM
# Summary of the method: as §1
# [7] = biological target: T4, ETV2 (Homo sapiens, UniProt O00321 1-342); details: protein: recombinant; tags: N-terminal GST; dsDNA, one strand shown
# T4 sequence: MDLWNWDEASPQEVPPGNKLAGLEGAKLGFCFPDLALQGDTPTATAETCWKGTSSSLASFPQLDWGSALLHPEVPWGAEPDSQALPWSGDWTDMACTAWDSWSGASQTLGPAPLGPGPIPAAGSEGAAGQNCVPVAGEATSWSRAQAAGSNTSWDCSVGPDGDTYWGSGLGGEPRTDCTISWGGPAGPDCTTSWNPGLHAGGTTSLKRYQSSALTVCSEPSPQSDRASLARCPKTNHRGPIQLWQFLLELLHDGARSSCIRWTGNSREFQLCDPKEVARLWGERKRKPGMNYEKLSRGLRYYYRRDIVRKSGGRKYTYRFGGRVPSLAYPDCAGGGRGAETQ
# Summary of the method: as §1
# [8] = biological target: T5, ELF3 (Homo sapiens, UniProt P78545 1-371); details: protein: recombinant; tags: N-terminal GST; dsDNA, one strand shown
# T5 sequence: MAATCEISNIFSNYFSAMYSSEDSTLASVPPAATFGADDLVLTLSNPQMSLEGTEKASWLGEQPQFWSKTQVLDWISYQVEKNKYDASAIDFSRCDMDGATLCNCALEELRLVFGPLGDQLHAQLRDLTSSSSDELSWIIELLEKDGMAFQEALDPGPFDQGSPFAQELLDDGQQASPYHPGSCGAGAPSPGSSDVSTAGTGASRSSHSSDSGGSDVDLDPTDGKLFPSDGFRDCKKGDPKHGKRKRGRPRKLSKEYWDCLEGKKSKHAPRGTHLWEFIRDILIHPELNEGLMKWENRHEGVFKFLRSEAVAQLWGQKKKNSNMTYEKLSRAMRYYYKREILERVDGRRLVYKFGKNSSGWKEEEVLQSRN
# Summary of the method: as §1
# [9] = biological target: CRX (Homo sapiens, UniProt O43186 1-299); details: protein: recombinant; tags: N-terminal GST; dsDNA, one strand shown
# Sequence of CRX (O43186 whole entry): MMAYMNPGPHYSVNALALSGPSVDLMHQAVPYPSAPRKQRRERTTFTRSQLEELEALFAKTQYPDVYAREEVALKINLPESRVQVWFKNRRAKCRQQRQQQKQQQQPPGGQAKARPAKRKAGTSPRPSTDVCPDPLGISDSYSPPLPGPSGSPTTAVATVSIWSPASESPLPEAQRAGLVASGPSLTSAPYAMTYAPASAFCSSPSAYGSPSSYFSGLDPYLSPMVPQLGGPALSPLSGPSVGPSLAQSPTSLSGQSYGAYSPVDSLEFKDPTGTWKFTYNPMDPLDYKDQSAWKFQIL
# Summary of the method: as §1
# [10] = biological target: ETV1 (Homo sapiens, UniProt P50549 1-477); details: protein: recombinant; tags: N-terminal GST; dsDNA, one strand shown
# Sequence of ETV1 (P50549 whole entry): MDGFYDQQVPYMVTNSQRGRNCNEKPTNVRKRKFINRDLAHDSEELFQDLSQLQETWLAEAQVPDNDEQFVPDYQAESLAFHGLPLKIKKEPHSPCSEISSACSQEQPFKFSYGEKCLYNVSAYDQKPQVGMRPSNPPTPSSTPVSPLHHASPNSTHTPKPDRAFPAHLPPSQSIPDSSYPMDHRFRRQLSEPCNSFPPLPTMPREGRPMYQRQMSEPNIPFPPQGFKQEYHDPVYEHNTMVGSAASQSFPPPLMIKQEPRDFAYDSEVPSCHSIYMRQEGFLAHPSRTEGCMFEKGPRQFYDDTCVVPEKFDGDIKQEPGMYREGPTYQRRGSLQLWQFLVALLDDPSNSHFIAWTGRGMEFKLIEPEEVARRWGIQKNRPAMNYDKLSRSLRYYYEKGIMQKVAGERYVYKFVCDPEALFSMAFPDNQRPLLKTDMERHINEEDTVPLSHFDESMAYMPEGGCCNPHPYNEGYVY
# Summary of the method: as §1
sequence,measurement,setting,value
CTCAAA,binding signal,[1],"1.28 fold enrichment (6-mer frequency, TF over GST control)"
same,binding signal,[2],"1.18 fold enrichment (6-mer frequency, TF over GST control)"
same,binding signal,[3],"1.24 fold enrichment (6-mer frequency, TF over GST control)"
same,binding signal,[4],"1.2 fold enrichment (6-mer frequency, TF over GST control)"
same,binding signal,[5],"1.18 fold enrichment (6-mer frequency, TF over GST control)"
same,binding signal,[6],"1.2 fold enrichment (6-mer frequency, TF over GST control)"
same,binding signal,[7],"1.16 fold enrichment (6-mer frequency, TF over GST control)"
same,binding signal,[8],"1.32 fold enrichment (6-mer frequency, TF over GST control)"
same,binding signal,[9],"1.25 fold enrichment (6-mer frequency, TF over GST control)"
same,binding signal,[10],"1.2 fold enrichment (6-mer frequency, TF over GST control)"
